For 47 compounds, IC50 results are on record in PubChem BioAssay AID435026 (Broad Institute, 2010).

Screen size: about 1,000 compounds; about 410 (41%) were called active. So high a share suggests a set chosen from earlier hits. Only a sample is shown. A number with no mark means an inactive call.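 How the source made its calls: active means fitted half-maximal inhibitory concentration no more than tenfold above the top dose tested; inconclusive means flat fit with 30 to 70% activity, or poor fit; inactive means half-maximal concentration beyond tenfold above the top dose.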

A short description of the assay: compounds reducing YIC probe YFP/CFP ratio – biochemical, fluorescence FRET, counter-screen for RanGTP-importin-beta inhibitor project, dose response (AID 435026). To be noted: Purified YIC probe, intramolecular FRET ratio YFP/CFP.
Regarding `N#C/C(=C\c1ccc(N2CCOCC2)o1)C(=O)N1CCOCC1`, the IC50 is 5.73 µM (active). Regarding `Cc1nc2ccccc2c2oc(C(=O)NCCCN3CCC(C)CC3)cc12`, the IC50 is greater than 50 µM. On to `Oc1c(CN2CCN(c3ccc(F)cc3)CC2)cc(Cl)c2cccnc12`, for which the IC50 was greater than 50 µM. As to `COc1ccc(C(=O)C[n+]2ccc(N)c(C)c2C)cc1`, the IC50 was greater than 50 µM. Regarding `CCC(=O)Nc1c(S(=O)(=O)c2ccccc2)c2nc3ccccc3nc2n1Cc1ccccc1`, the IC50 is 17.3 µM (active). Then `OCCNCc1cccc(OCc2ccccc2Cl)c1`, with greater than 50 µM; and `N#C/C(=C/c1ccc(N2CCOCC2)o1)C(=O)N1CCOCC1`, with 5.08 µM (active). For the compound `CC(C)C1C2=C(CC(C)(C)CC2=O)ON1c1ccccc1` (configuration not stated), the IC50 was greater than 50 µM.

On to `CC1CN(c2cc(=O)n(-c3cccc(Br)c3)c(=O)[nH]2)CC(C)O1` (configuration not stated), for which the IC50 is greater than 50 µM. Then `CCOc1ccc(N=Cc2c(O)n(-c3cccc(C)n3)c(=O)c3ccccc23)cc1`, with 34.7 µM (active); and `CCCC(C)c1nnc(NC(=O)C2CC(=O)N(c3ccc(OCC)cc3)C2)s1` (configuration not stated), with greater than 50 µM. For `CC(=O)N1CCc2c(sc(NC(=O)CCS(=O)(=O)c3ccc(C)cc3)c2C(N)=O)C1`, the IC50 is 38 µM (active).

With `COc1cccc(C(=O)c2cc3ccc(O)cc3oc2=O)c1`, the IC50 was 28.1 µM (active). Take `COC(=O)c1cc2c(ccn2C)n1C`: the IC50 was greater than 50 µM.

As for `CCCOc1ccc(Cn2ccnc2)cc1[N+](=O)[O-]`, the IC50 is greater than 50 µM. On to `COc1ccc(-n2cnc3cc(NCc4ccco4)ccc32)cc1`, for which the IC50 was greater than 50 µM. The same measure for `C/C(=N\N)c1c(-c2ccccc2)c2cc(Br)ccc2[nH]c1=O`: greater than 50 µM; for `COc1ccc(CCn2c(=N)c(C(=O)NCc3ccco3)cc3c(=O)n4cccc(C)c4nc32)cc1`: 50.2 µM (active); for `CCOC(=O)c1c(C)oc2cc(Br)c(OCC(N)=O)cc12`: greater than 50 µM. Consider `CCN(CC)c1nc(-c2ccccc2)cc(C(F)(F)F)c1C#N`, for which the IC50 was 9.38 µM (active). `CNC(=O)c1cc2c(ccc3ccccc32)oc1=N`: the IC50 was 7.06 µM (active).

As to `CC(=O)c1ccc(-c2ccc(Cn3c(C)nc4cc(N)c(C)nc43)cc2)cc1`, the IC50 was greater than 50 µM.

On to `N#C/C(=C/c1ccc(N2CCCCC2)o1)C(=O)NCCc1c[nH]c2ccccc12`, for which the IC50 was 0.753 µM (active). On to `COc1ccc(C(=O)Cc2cnn(-c3ccccc3)c2)c(O)c1`, for which the IC50 is greater than 50 µM. As to `CC1CC(=O)N(CC(=O)Nc2cccc(Cl)c2)c2ccccc2S1(=O)=O` (configuration not stated), the IC50 was greater than 50 µM.

With `CC(OC(=O)CNC(=O)c1cccc(F)c1)C(=O)NC1CCCCC1C` (configuration not stated), the IC50 is greater than 50 µM. As for `COc1cc(SC)ccc1C(=O)Nc1nc(C)cs1`, the IC50 was greater than 50 µM.

Turning to `CCN(CC(=O)Nc1cccc(S(=O)(=O)N2CCCCC2)c1)Cc1ccccc1`, the IC50 was greater than 50 µM. Then `N#Cc1c(N)n(CCOC(=O)c2ccc(Cl)cc2)c2nc3ccccc3nc12`, with 3.73 µM (active); and `CCN(CCO)C(=S)Nc1cc(C(=O)OC)ccc1C(=O)OC`, with greater than 50 µM.

Regarding `CC(=O)c1cc(C#N)c(N2CC(C)OC(C)C2)nc1C` (configuration not stated), the IC50 was greater than 50 µM. Consider `CCN1CCc2nc(NC(=O)c3cc(F)c(F)cc3Cl)sc2C1`, for which the IC50 is greater than 50 µM. `O=C(Nc1ccccc1-c1ccccc1)c1cccs1`: the IC50 is greater than 50 µM. `CCOC(=O)c1oc2c(CN3CCN(CCO)CC3)c(O)c(CC)cc2c(=O)c1-c1nc2ccccc2s1`: the half-inhibitory concentration (IC50) was 29.2 µM (active). The same measure for `CCCNS(=O)(=O)c1ccc2c(c1)CCCN2C(C)=O`: greater than 50 µM; for `CN1CCN(c2cc(=O)n(-c3ccc(Cl)cc3)c(=O)[nH]2)CC1`: greater than 50 µM. `O=c1cc(CN2CCN(S(=O)(=O)/C=C/c3ccccc3)CC2)c2ccc(O)cc2o1`: the IC50 is 44.1 µM (active). Then `CC1(C)CC(=O)NC=C(c2ccccc2)C1`, with greater than 50 µM.

As for `Cc1ccc(-n2c(=O)c(C#N)cc3c(=O)n4ccccc4nc32)cc1C`, the IC50 is 1.78 µM (active). On to `Cc1ccc(N2CCN(c3ccc(C)cc3)C2c2ccccn2)cc1`, for which the IC50 is greater than 50 µM. With `CCN1C(=O)/C(=C2/Sc3ccccc3N2CCCS(=O)(=O)O)SC1=S`, the IC50 was 15 µM (active). With `COC(=O)c1ccc2c(C(C)(C)O)c(C(C)(C)O)[nH]c2c1`, the IC50 was greater than 50 µM. On to `Cc1ccc(NC(=S)NCCN2CCOCC2)cc1`, for which the IC50 was greater than 50 µM.

With `CN(C)CCCn1c(N)c(C#N)c2nc(C#N)c(C#N)nc21`, the IC50 was 25 µM (active). For the compound `Cc1cc(O)ccc1NC1=CC(=O)CC(C)(C)C1`, the IC50 is greater than 50 µM. Take `CCn1c2ccccc2c2cc(NC(=O)CNC)ccc21`: the IC50 is greater than 50 µM.

In the case of `O=C(NNc1c2ccccc2nc2ccccc12)c1cc2ccccc2cc1O`, the IC50 is greater than 50 µM.
